Compounds with a hit are over-represented: about 8.1% of the library has one in this group of screens.
RORgamma inh: inhibitors of mouse ROR gamma transcriptional activity; P51450; Drosophila S2 Gal4-RORgamma UAS-luciferase reporter, 20 h; Potency, µM (doses to about 53.6 µM), for inactives: at the top dose activity change, negative = inhibition, actives largely listed as inhibitors; 310,000 compounds, 5.4% hits; AID 2551; also: % is scaled to controls: 0 for no effect and ±100 for the full control effect; nearly all actives have a fitted effect of over 60% in size
Target sequence (P51450 whole entry, looked up, the tested form may be a part): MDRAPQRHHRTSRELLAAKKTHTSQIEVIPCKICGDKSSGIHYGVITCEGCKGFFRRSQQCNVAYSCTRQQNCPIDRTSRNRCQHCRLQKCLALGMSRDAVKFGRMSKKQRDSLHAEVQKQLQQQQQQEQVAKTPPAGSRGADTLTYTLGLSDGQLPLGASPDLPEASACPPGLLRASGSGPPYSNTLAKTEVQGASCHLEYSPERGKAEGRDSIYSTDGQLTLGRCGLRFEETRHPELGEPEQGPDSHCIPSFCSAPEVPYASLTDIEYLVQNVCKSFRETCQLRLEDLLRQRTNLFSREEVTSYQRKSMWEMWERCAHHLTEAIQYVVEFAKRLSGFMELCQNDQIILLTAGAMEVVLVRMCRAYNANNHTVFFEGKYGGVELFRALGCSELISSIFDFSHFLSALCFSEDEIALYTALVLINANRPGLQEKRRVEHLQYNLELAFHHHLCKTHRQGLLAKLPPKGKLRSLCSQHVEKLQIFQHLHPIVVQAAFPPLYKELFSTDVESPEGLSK
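Drosophila S2 cells stably expressing Gal4-DBD/mouse RORγ fusion under metallothionein promoter plus UAS-luciferase; compound 1 h, then 700 uM CuSO4 induction for 20 h at ambient temperature; inhibition read as reduced luminescence.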
Sfp PPTase inh: blocks B. subtilis Sfp PPTase activity; Biochemical Sfp PPTase activity, qHTS; AID 1490; Potency, µM, inactives show largest response in the series, negative = inhibition, actives largely listed as inhibitors; 310,000 compounds, 3.5% hits;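 also: the enzyme is Sfp with the accession as filed and its product quenches rhodamine fluorescence; 0% = enzyme reaction without inhibitor and -100% = no enzyme wells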
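Fluorescence-quenching assay: 15 nM Sfp-PPTase preincubated 15 min at room temperature with compound, then 5 uM rhodamine-CoA and 12.5 uM BHQ-2-labelled YbbR peptide added. Fluorescence (ex 525/em 598 nm) read at start and after 30 min; difference gives rate.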
ClpP mod: qHTS Assay for Activators of ClpP; purified B. subtilis ClpP, FRET peptide cleavage, 20 min; Potency, µM (titrated, usually from 57.5 µM), inactives show top-dose activity change, negative = active; 340,000 compounds, 1.9% hits; active = well fitted falling curve with a large enough effect; inconclusive = small, poorly fitted or top-dose-only effect; inactive = no such curve, though single readings can be large or run the other way; also: the source files actives as falling curves though it sought activators and does not explain the sign; nearly all actives have a fitted effect of over 65% in size
Target sequence (P80244 whole entry, looked up): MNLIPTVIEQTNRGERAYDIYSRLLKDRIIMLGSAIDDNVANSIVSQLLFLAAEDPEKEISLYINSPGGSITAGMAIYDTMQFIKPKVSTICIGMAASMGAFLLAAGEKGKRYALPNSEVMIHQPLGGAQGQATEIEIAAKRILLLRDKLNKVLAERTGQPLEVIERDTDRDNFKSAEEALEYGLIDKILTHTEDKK
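ClpP 10 microg/mL final, pH 8 Tris/KCl buffer with BSA, glycerol, Tween-20; compound pinned in; FRET-FV substrate; RT 20 min; Ex320/Em430; ΔFRET vs ADEP 5.8 microM, DMSO, no enzyme.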
PINK1 expr mod: changes PINK1 expression. PINK1 immunofluorescence, high-content cytometry, 24 h. 410,000 compounds, 0.2% hits. AID 624263. Potency, µM (top dose mostly 76.6 µM), for inactives: at the highest dose activation (PINK1 increase), actives largely listed as activators; active = well fitted activation curve with a large enough effect; inconclusive = small, poorly fitted or top-dose-only effect; cell line not stated here; also: % of control where 0% means no effect; nearly all actives have a fitted effect of over 65% in size
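Readout is PINK1 immunofluorescence, quantified alongside mitochondrial, cell and nuclear markers by laser-scanning microplate cytometry. Cells from a stable line were exposed to compound titrations (5 concentrations) for 24 hours, with CCCP controls.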
Epigenetic derep: regulators of epigenetic silencing causing reporter derepression in mouse cells | murine LDR cells, GFP reporter derepression, 30 h | Potency, µM (titrated, usually from 53.9 µM), for inactives: top-dose GFP activation, usual class: activators | 280,000 compounds, 0.2% hits; also: % of control where 0% means no effect; nearly all actives have a fitted effect of over 60% in size
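In this reporter-derepression format, murine cells bearing a silenced integrated CMV-GFP locus incubate with test compound (30 h, 37 C), then are washed and imaged; fluorescent objects of 20–120 um count as induced cells.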
VP16 counter: inhibits Gal4-VP16 luciferase reporter, ROR gamma counter-screen | Drosophila S2 Gal4-VP16 UAS-luciferase, luminescence, 20 h | Potency, µM (top dose mostly 53.6 µM), for inactives: at the highest dose activity, negative = inhibition, hits mostly inhibitors | 310,000 compounds, 3.5% hits;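 also: Gal4-VP16 expression switched on by copper sulfate through the metallothionein promoter; % is scaled to controls: 0 for no effect and ±100 for the full control effect; nearly all actives have a fitted effect of over 50% in size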
Starred values were filed as active, the others as inactive; ? = inconclusive; · = not tested or not shown; [ ] = remark or other dose. Unless noted, calls follow the shape of the dose curve; as a rule, active = well fitted curve in the direction sought with a large enough effect; inconclusive = small, poorly fitted or top-dose-only effect, or another doubt; inactive = no such curve, though single readings can be large; an effect the other way counts as inactive or inconclusive. Potency is read from the fitted curve at half-maximal effect.

SMILES	RORgamma inh	Sfp PPTase inh	ClpP mod	PINK1 expr mod	Epigenetic derep	VP16 counter
CN(C)S(=O)(=O)c1ccc(NC(=O)N2CCN(c3cccc(C(F)(F)F)c3)CC2)cc1	?	0%	-4%	4%	0%	10µM*
Cc1c(C(=O)N2CCCCCC2)sc2ncnc(NCC3CCCO3)c12 (stereo not drawn)	·	·	·	-1%	·	·
COc1ccc(CCNC(=O)CCCCn2c(=O)c3ccccc3n(Cc3cccc(C)c3)c2=O)cc1OC	·	·	-15%	1%	-2%	·
COc1ccc(C(=O)N2CCOCC2)cc1Br	8%	11%	-5%	1%	0%	10%
c1ccc2sc(-c3cc4c(c(OC5CCOC5)c3)OCCN(Cc3cccn3-c3nccs3)C4)nc2c1 (stereo not drawn)	·	·	·	-1%	·	·
CC1CCCCN1S(=O)(=O)c1ccc(C(=O)N(CCCN(C)C)c2nc3ccc(Br)cc3s2)cc1 (stereo not drawn)	?	50µM*	-1%	-2%	·	?
CCOc1ccc(C(N)=O)cc1OC	2%	18%	28µM*	-1%	0%	-4%
CCn1nccc1C(=O)Nc1nc2ccccc2n1CCN1CCCCC1	16µM*	21%	-6%	0%	2%	?
CCCCCNCCCCC	-23%	·	·	·	·	1%
COc1cc([N+](=O)[O-])c2ncsc2c1	?	?	1%	3%	0%	4%
CCC1CN(Cc2cn[nH]c2-c2ccc(OC)cc2)Cc2cc(OC)ccc2O1 (stereo not drawn)	·	·	·	6%	·	·
COC(=O)CSc1ccc(C#N)c(SCC(=O)OC)c1	7%	-7%	14µM*	5%	-1%	-12%
O=C(Nc1nc2c(s1)CCCC2)c1ccc(S(=O)(=O)N2CCCc3ccccc32)cc1	11µM*	17%	-8%	2%	4%	?
CC1CN(CC(=O)NCCc2ccncc2)Cc2ccccc2O1 (stereo not drawn)	·	·	·	0%	·	·
O=C1c2ccccc2C(=O)N1/N=C/c1ccc(O)c(O)c1O	4%	7.9µM*	·	-1%	0%	-9%
O=C(CNC(=O)c1ccc(Br)o1)NCc1ccc(Cl)cc1Cl	-10%	10%	0%	10%	·	-1%
O=C(/C=C/c1ccco1)Nc1cccnc1Cl	-27%	50µM*	0%	1%	5%	-17%
CCOc1ccccc1N1C(=O)c2ccc(C(=O)Nc3cccnc3)cc2C1=O	18%	-24%	-2%	1%	2%	13µM*
CCCCCC(=O)NNC(=S)NC(C)=O	-40%	79µM*	·	0%	0%	-9%
CC(C)(C)C(=O)Nc1nnc(Cc2ccccc2)s1	13µM*	13%	-3%	6%[38.3 µM]	5%	1%
Cc1noc(C)c1-c1ccc2ncnc(NCc3cccc(Cl)c3)c2c1	-15%	-19%	·	·	·	9%
COC(=O)c1sccc1S(=O)(=O)N(CC(=O)NCc1ccccc1)c1ccc(C)c(C)c1	·	·	2%	5%	3%	·
CC(C)Cc1nc2oc3c(=O)[nH]cnc3c2c2c1CCC2	6%	11%	11µM*	-1%	-6%	-11%
CC(C)CCC(CCN1CCOCC1)c1ccc2c(c1)OCO2 (stereo not drawn)	?	79µM*	1%	20%[38.3 µM]	1%	?
O=C(Nc1ncc(Cc2cccc([N+](=O)[O-])c2)s1)c1ccco1	?	-9%	-14%	6%	10%	?
SMILES	RORgamma inh	Sfp PPTase inh	ClpP mod	PINK1 expr mod	Epigenetic derep	VP16 counter
COc1ccc(C(=O)N2CCN(c3cccc(Cl)c3)CC2)cc1	-17%	10%	1%	-2%	1%	-7%
S=c1[nH]nc(-c2ccccc2)n1/N=C/C=C/c1ccco1	2.8µM*	50µM*	1%	3%	-1%	3.2µM*
CN1CCN(CC(=O)Nc2nnc(-c3cccs3)s2)CC1	0%	-1%	22µM*	0%	0%	-4%
Cc1cc(-c2ccc(Cl)cc2)n2nc(N)nc2n1	-25%	4%	18µM*	9%	-1%	-2%
Cc1ccc(/C=N/NC(=O)c2ccc(NC(=O)c3ccc(Cl)cc3)cc2)o1	9%	15%	-7%	4%	·	-5%
Cc1ccccc1-c1nc2ccccc2c(=O)n1/N=C/c1ccc([N+](=O)[O-])cc1	·	·	·	5%	·	·
O=C(N/N=C/c1ccccn1)c1cc(C2CC2)nc2ccccc12	10µM*	-20%	·	2%	·	13µM*
COC(=O)[C@@H]1CC[C@H](C)[C@@H](c2ccc(C)cc2)N1C(=O)c1ccc(/C=N\O[C@@H](C)CN2CCCCc3nc(C)c(C)cc32)cc1	-14%[10 µM]	3%	·	·	1%[10.1 µM]	-2%[10 µM]
CCNC(=S)Nc1cc(OC)c(NC(=O)c2ccco2)cc1OC	13µM*	-18%	·	-2%	1%	-10%
Cc1csc(N2CCN(c3cc4nc(-c5ccncc5)[nH]c4cc3Cl)CC2)n1	31%	79µM*	-4%	2%	·	-1%
COc1cccc(NC(=O)CSc2nccn2Cc2ccc3c(c2)OCO3)c1	·	·	0%	1%	-3%	·
COc1ccc(-c2[nH]c(-c3ccc(C)cc3)nc2SCC(=O)NCC2CCCO2)cc1 (stereo not drawn)	·	·	?	-1%	2%	·
COc1ccc(/C=N/NC(=O)c2cccc([N+](=O)[O-])c2)c2ccccc12	?	-8%	2%	-3%	·	?
Cc1[nH]nc(SCC(=O)N2CCC(C)CC2)c1[N+](=O)[O-]	6%	89µM*	0%	-1%	-5%	-1%
CCOc1ccc(-c2cc(CCCC(=O)NCc3ccc(C)cc3)no2)cc1	1.3µM*	20%	1%	9%	-1%	?
Nc1c(C(=O)NC2CCCC2)sc2nc(-c3cccs3)ccc12	?	45µM*	-17%	11%	?	13%
Cc1ccccc1OCCCn1c(CCNC(=O)C2CCCCC2)nc2ccccc21	·	·	2%	1%	1%	·
Cc1cc(C(F)(F)F)nn1CC(=O)NNC(=S)Nc1cccc(Cl)c1	11µM*	5%	0%	3%[38.3 µM]	-1%	?
Oc1cc2c(c(Cl)c1O)CCNCC2c1ccccc1 (stereo not drawn)	·	50µM*	2%	0%	-1%	·
CCCn1c(N2CCN(Cc3ccc(Cl)cc3)CC2)nc2ccccc21	11µM*	?	0%	24%	-1%	?
Cc1cnc(C)c(-c2cccc3c2OC(CNC(=O)/C=C/c2ccncc2)C3)n1 (stereo not drawn)	·	·	·	0%	·	·
CC1=C(C(=O)Nc2ccccc2)C(c2ccco2)C(C#N)=C(SCC(=O)OC(C)C)N1 (stereo not drawn)	39%	6%	-8%	109%[38.3 µM]	-4%	-5%
COc1ccc(N=Cc2c(O)ccc3ccccc23)cc1	?	?	·	0%	-1%	-24%

Screening data (PubChem)
